Data reported in PubChem BioAssay (Tox21).
Values without a mark were called inactive. The source made the active and inactive calls. Calls come from the whole dose curve; as a rule, active = well fitted curve in the direction sought with a large enough effect in the repeat runs; inconclusive = weak or mixed curves; inactive = flat fitted curve, though single readings scatter.

test: qHTS assay to test for compound auto fluorescence at 460 nm (blue) in HEK293 cells (AID 720678); settings: blue autofluorescence 405/460 nm; series mostly up to 91.3 µM; fluorescence, % of triamterene: at the top concentration
Text: National Center for Advancing Translational Sciences [NCATS]
NIH Chemical Genomics Center [NCGC]
U.S. Environmental Protection Agency [EPA]
National Institutes of Environmental Health Sciences [NIEHS]
National Toxicology Program [NTP]
U.S. Food and Drug Administration [FDA]
Compound auto fluorescence often interferes with screening of the compound library against various biological targets and signaling pathways. Some of these compounds may have fluorophoric properties. Such properties may interfere with the assay outputs resulting in false positives and/or negatives. To decrease such complications and ensure the compound activities are relevant in terms of biological response, the Tox21 10K compound library was screened for auto fluorescence.
From the fluorophores used as reporter signals in our screening assays, the auto fluorescence equivalencies of compounds against three fluorophores have been evaluated: Triamterene, Fluorescein and Rose Bengal sodium for blue, green and red fluorescence, respectively. The fluorescence intensities were measured using Excitation/Emission wavelengths at 405/460nm, 485/535nm and 540/590nm for blue, green and red labels, respectively. This assay includes the blue fluorescence data.
Tox21 Assay Protocol Summary:
2,000 HEK293 cells in 5 uL of culture medium containing 10% dialyzed FBS per well were dispensed into black wall/clear bottom 1536-well plates using a Multidrop Combi Dispenser (Thermo Scientific). The assay plates were incubated for 4-5 hr at 37C to allow cell attachment to the well bottom, followed by the transfer of 23 nL compound or DMSO vehicle by a pintool work station (Kalypsys, San Diego, CA). After the assay plates were incubated overnight at 37C and 5% CO2, fluorescence intensities in the assay plates were measured by an Envision (PerkinElmer, Shelton, CT) plate reader using three labels for measuring blue, green and red fluorescence at […] 460, 535 and 590nm respectively.
% is set by controls: 0 for no effect and ±100 for the full control effect.

| SMILES | fluorescence, % of triamterene | outcome |
| --- | --- | --- |
| CC[N+]1(CCOC(=O)C(O)(c2ccccc2)c2ccccc2)CCCCC1 | -0.047% [at 46 µM] | – |
| Nc1ccccc1C(=O)OCCc1ccccc1 | – | inactive |
| CCC(C)(C)c1ccc(O)c(C(C)(C)CC)c1 | – | inactive |
| CN(C1CCCCC1)C1CCCCC1 | -0.0549% | – |
| c1ccc2c(c1)-c1cccc3cccc-2c13 | – | inactive |
| CCCCOC(=O)CCC(=O)OCCCC | -0.102% | – |
| CON(C)C(=O)Nc1ccc(Cl)cc1 | 0.0857% | – |
| c1ccc2sc(SNC3CCCCC3)nc2c1 | – | inactive |
| Cc1nc(N(C)C)nc(OC(=O)N(C)C)c1C | -0.0639% | – |
| O=C(O)c1cc(Cl)ccc1Cl | 0.0082% | – |
| O=C(O)C(Cl)(Cl)Br | -0.446% | – |
| C[N+](C)(C)CC1CO1 (stereo not given) | -0.0304% | – |
| Cc1cccc(C)c1NC1=NCCCS1 | -0.0065% [at 46 µM] | – |
| COc1cc(CC(C)N)c(OC)cc1Br (stereo not given) | – | inactive |
| C=CC(=O)NC(C)(C)CC(C)=O | -0.0157% | – |
| O=CC=O | – | inactive |
| CC(Cc1ccccc1)NCc1ccccc1Cl (stereo not given) | -0.183% [at 46 µM] | – |
| O=C(N[C@H]1CN2CCC1CC2)c1ccc2c(c1)OCCO2 | 0.0611% | – |
| CC(=O)OC(c1ccccc1)C(Cl)(Cl)Cl (stereo not given) | -0.014% | – |
| CCCC[P+](CC)(CCCC)CCCC (tested in a mixture with another compound) | -0.0262% | – |

| SMILES | fluorescence, % of triamterene | outcome |
| --- | --- | --- |
| O=[N+]([O-])/C=C/c1ccccc1 | – | inactive |
| CCCCCBr | 0.0203% [at 95.7 µM] | – |
| CCC(C)Cl (stereo not given) | 0.0395% | – |
| NP(N)(=O)NC(=O)c1ccc(F)cc1 | 0.0784% [at 46 µM] | – |
| COCc1cnc(C2=NC(C)(C(C)C)C(=O)N2)c(C(=O)O)c1 (stereo not given) | -0.073% | – |
| OCC1CO1 (stereo not given) | – | inactive |
| CCC1(CC)C(=O)NC(=O)NC1=O | 0.0281% [at 46 µM] | – |
| NNCCO | 0.0679% | – |
| O=C1NC(=O)C(=O)C(=O)N1 | 0.0544% [at 95.7 µM] | – |
| CC(C)(C)N(NC(=O)c1ccc(Cl)cc1)C(=O)c1ccccc1 | 0.0703% | – |
| CN1CC[C@]23c4c5ccc(O)c4O[C@H]2[C@@H](O)CC[C@H]3[C@H]1C5 | -0.216% | – |
| CN1CC[C@]23c4c5ccc(O)c4O[C@H]2[C@@H](O)C=C[C@H]3[C@H]1C5 | -0.147% | – |
| O=C(O)C(F)(F)C(F)(F)C(F)(F)C(F)(F)C(F)(F)F | 0.153% | – |
| CCCCNC(=O)OCC#CI | – | inactive |
| FC(Cl)(Cl)C(F)(Cl)Cl | -0.0019% [at 95.7 µM] | – |
| CC(C)(C)c1ccc(CCOc2ncnc3ccccc23)cc1 | -0.101% | – |
| CCCCC1C(=O)NC(=O)N(C2CCCCC2)C1=O (stereo not given) | -0.0144% [at 46 µM] | – |
| O=C(Cc1ccccc1)OCCc1ccccc1 | -0.144% | – |
| COc1ccccc1N1CCNCC1 | 0.346% [at 46 µM] | – |
| C=CC(C)(CCC=C(C)C)OC(=O)c1ccccc1N (stereo not given) | -0.252% | – |
